From PubChem BioAssay come the findings set out here.

Test [1] is described as follows: reducers of endogenous Her2 protein level, primary screen, SKBR3 breast tumor cells, AlphaScreen, ATP viability (AID 461;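 active = Her2 level under about 52% in both replicate screens, with viability over 70% of control, limit read from the data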;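 for Her2 level: lower value means less Her2 protein in the cells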;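 for viability: percent of carrier control wells set as 100% viability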). The conditions noted are these: 18-24 h, measured here: SKBR3 viability, ATP luminescence, at 10 µM.
Test [2] concerns the target Receptor tyrosine-protein kinase erbB-2 (Homo sapiens) (UniProt P04626). The test is described as above. The note with it: 18-24 h, at 10 µM, stronger effect = lower value.
Test [3] in a line: SK-BR-3 cell growth inhibitors, pilot screen, 24 h, human (AID 572).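 Note: compound exposure lasted between 18 and 24 h rather than exactly 24 h; 100% = carrier-treated control wells.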 The conditions noted are these: SK-BR-3 viability, CellTiter-Glo luminescence, at 10 µM, stronger effect = lower value. On the technique in general: In ATP-based viability assays light output follows the ATP content of the culture.
Test [4] in a line: HUVEC growth inhibition – cell-based, human, primary screen (AID 575;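 active = viability at or below 30% in both replicate assays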;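 note: 100% = median of untreated cell wells with 0.1% DMSO on each plate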). The note with it: HUVEC proliferation, CellTiter-Glo luminescence, 72 h; at 10 µM; stronger effect = lower value.
A short description of test [5]: growth inhibitors of H69AR lung tumor, primary screen, human, duplicate replicates (AID 580;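 active = viability at or under a set limit in both replicates, limit being median viability minus 3 SD, cut at about 48% in these data, passing the limit was not always enough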;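 note: 100% = mean luminescence of untreated wells and 0% = no signal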). The conditions noted are these: H69AR lung tumor cells viability, ATP luminescence, 72 h; at 10 µM; stronger effect = lower value.
The nature of test [6]: reversal of MRP1-mediated doxorubicin resistance, pilot screen, H69AR cells, doxorubicin co-treatment (AID 601;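 active = viability loss from added drug above about 55%, and viability with drug at most 40%, in both replicates, limit read from the data, passing the limit was not always enough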). The note with it: CellTiter-Glo, 72 h, at 10 µM; for differential viability (reversal): stronger effect = higher value.
Test [7] in a line: 384-well plate pilot, post-Golgi transport modulator project, inhibition of yeast transport mutant growth (AID 636; in the data active = inhibition above about 31%). The conditions noted are these: absorbance 615 nm, about 18 h, stronger effect = higher value.
The nature of test [8]: growth suppression of yeast trafficking mutant, preliminary HTS, modulators of trafficking downstream of Golgi apparatus project, 1536-format plate, OD 615 nm (AID 637; in the data active = inhibition above about 30%). The note with it: yeast transport mutant growth, absorbance 615 nm, 18 h; stronger effect = higher value.
A short description of test [9]: OD615 S. cerevisiae growth inhibition, permissive medium, pilot counter-assay, permissive growth control for S. cerevisiae lifespan shortening project (AID 705;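 active = growth inhibition above 25% in both replicates, a cutoff set 3 SD above the mean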). The conditions noted are these: OD615, 24 h, at 10 µM, stronger effect = higher value.
Test [10] in a line: Restrictive medium S. cerevisiae growth inhibition, OD615, pilot screen of yeast lifespan reduction project, restrictive growth control (AID 706;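 active = growth inhibition above a set limit, 3 SD over mean compound inhibition, in both replicates, cut at about 43% in these data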;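 note: modified DeaD lifespan yeast strain shifted to restrictive glucose medium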). The conditions noted are these: OD615, 48 h, at 10 µM, stronger effect = higher value.
Test [11] in a line: viability gain of MRP-1-high H69AR cells under doxorubicin, pilot screen, MRP-1 activator project, CellTiter-Glo, duplicate (AID 807;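 active = viability increase at or above a cutoff of the median across tested compounds plus 3 SD, cut at about 8.5% in these data, passing the limit was not always enough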;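 note: compound pretreatment 18-22 h then 72 h combined with doxorubicin; 0% = doxorubicin alone and 100% = vehicle without doxorubicin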). The conditions noted are these: H69AR viability with doxorubicin, CellTiter-Glo luminescence; at 10 µM; stronger effect = higher value.
Test [12] in a line: growth suppression of PTEN-deleted HCT116, pilot screen, cell-based, HCT116 clonal line, CellTiter-Glo (AID 824;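 active = viability at or below 27.92% in each of two runs, the all-compound median minus 4 SD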;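 note: 0% = 20 µM Hyamine control and 100% = vehicle cell control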). The note with it: 60 h, at 10 µM, stronger effect = lower value.
A short description of test [13]: inhibitors of the yeast RAM network, pilot screen, dse1pr::URA3 reporter, 5-FOA selection (AID 869;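 active = inhibition over a set limit, the all-compound mean plus 3 SD, in both replicate runs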;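 note: 0% = DMSO wells with no growth and 100% = 10 µM 1-NA-PP1 with full growth; RAM network block rescues cells from 5-FOA so hits raise OD615 growth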). The conditions noted are these: S. cerevisiae dse1pr::URA3 5-FOA growth, OD615, 2 d; at 10 µM; stronger effect = higher value; strain carries analog-sensitive mutant Cbk1 kinase.
Test [14] is described as follows: RAM signaling pathway blockade in yeast – S. cerevisiae, Pdr1DBD-CYC8 efflux-inhibited sensitized strain, primary screen (AID 1298;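 active = RAM network inhibition above 8.4% in each of two replicates, 3 SD over the compound average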;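 note: 0% = DMSO untreated cells without growth and 100% = 10 µM 1-NA-PP1 full growth; higher means more yeast growth rescued from 5-FOA killing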). The conditions noted are these: S. cerevisiae cbk1-as DSE1-URA3 strain, 5-FOA growth OD615, 2 d; at 50 µM; stronger effect = higher value.
Test [15] is described as follows: growth suppression of beta-catenin knockout HCT116, pilot screen, human colon tumor cells (AID 823;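 active = cell viability at or below a set limit in both duplicate runs, the limit being the all-compound median minus 4 SD, cut at about 23% in these data, passing the limit was not always enough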;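 note: 0% = wells killed by 20 µM Hyamine and 100% = untreated DMSO cell wells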). The conditions noted are these: CellTiter-Glo, 60 h, at 10 µM, stronger effect = lower value.
Setting [16] is: H69AR cells + 2 uM doxorubicin, measured here: viability with 2 uM doxorubicin, stronger effect = lower value.
Setting [17] is: H69AR cells, compound alone cytotoxicity.

Results filed as inconclusive are left out. Calls of active or inactive are those of the source.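 Rule for the calls, unless noted: active = viability at or below 10% of carrier control in both of two separate runs; inconclusive = viability at or below 10% in only one of the two runs; inactive = the rest.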

Chain of Receptor tyrosine-protein kinase erbB-2 (Homo sapiens) (P04626 whole entry, looked up): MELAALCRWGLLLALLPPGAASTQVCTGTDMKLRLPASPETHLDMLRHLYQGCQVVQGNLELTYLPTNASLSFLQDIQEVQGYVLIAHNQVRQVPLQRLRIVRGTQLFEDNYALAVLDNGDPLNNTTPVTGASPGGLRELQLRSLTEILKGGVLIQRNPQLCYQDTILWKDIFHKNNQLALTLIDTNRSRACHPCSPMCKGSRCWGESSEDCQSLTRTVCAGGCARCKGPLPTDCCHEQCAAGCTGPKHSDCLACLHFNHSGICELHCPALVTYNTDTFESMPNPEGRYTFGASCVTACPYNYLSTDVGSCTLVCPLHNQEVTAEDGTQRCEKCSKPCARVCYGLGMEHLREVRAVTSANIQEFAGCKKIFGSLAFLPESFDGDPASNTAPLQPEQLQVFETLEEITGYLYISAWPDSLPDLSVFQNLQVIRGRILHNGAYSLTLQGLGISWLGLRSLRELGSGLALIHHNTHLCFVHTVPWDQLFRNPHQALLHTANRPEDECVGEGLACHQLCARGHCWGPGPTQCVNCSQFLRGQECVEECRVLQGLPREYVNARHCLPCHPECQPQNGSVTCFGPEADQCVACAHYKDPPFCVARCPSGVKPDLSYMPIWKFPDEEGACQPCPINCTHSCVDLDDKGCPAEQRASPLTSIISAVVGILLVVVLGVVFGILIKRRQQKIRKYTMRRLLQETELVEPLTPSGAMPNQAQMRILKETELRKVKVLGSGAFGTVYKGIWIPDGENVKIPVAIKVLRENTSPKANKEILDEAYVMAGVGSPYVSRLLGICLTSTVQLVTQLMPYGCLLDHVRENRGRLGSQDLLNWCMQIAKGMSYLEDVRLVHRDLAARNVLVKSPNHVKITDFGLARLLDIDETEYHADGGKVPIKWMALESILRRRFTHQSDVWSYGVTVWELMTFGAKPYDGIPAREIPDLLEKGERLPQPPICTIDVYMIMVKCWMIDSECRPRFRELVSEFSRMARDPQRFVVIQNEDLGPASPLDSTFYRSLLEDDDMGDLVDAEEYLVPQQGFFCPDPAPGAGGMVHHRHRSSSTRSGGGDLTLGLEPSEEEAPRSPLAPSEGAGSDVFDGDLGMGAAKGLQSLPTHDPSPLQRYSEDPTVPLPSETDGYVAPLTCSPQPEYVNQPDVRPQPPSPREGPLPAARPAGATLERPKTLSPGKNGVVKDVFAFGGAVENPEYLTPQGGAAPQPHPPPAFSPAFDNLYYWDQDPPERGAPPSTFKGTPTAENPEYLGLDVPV

With `COc1ccc(C2C(C(=O)N3CCCC3)c3cc(OC)c(OC)cc3C(=O)N2C)cc1` (stereo unspecified), the viability is 88.5% in test [1]; 88.5% (inactive) in [3]; 94.3% (inactive) in [4]; 102% (inactive) in test [5]; 101% in test [6] (setting [16]); 102% in test [6] (setting [17]). The viability in test [12] was 92.8% (inactive). For the same molecule, the Her2 level in test [2] is 85.5% (inactive). Also, the differential viability (reversal) in [6] (H69AR cells + 2 uM doxorubicin) was 0.95% (inactive). Moreover, the inhibition is -7.95% (inactive) in [7], -0.63% (inactive) in test [8] and 0.655% (inactive) in test [13]. In addition, the growth inhibition in test [9] is -8.59% (inactive); in test [10], -0.445% (inactive). For the same molecule, the viability increase in test [11] is -1.15% (inactive). Further, in test [14], the RAM network inhibition was 5.28% (inactive).

For the molecule `CCOc1ccccc1C1CC(c2ccc(Br)cc2)Nc2nc(N)nn21` (stereo unspecified), the viability is 91.5% in test [1]; 91.5% (inactive) in [3]; 63.3% (inactive) in test [4]; 25.7% (active) in [5]; 71.6% in [6] (setting [16]); 25.7% in test [6] (setting [17]). The viability is 69.3% (inactive) in test [15] and 73.2% (inactive) in test [12]. Further, the Her2 level in test [2] is 102% (inactive). Further, the differential viability (reversal) in [6] (H69AR cells + 2 uM doxorubicin) is -45.9% (inactive). The inhibition in test [7] was -2.13% (inactive); in [8], 0.16% (inactive); in test [13] it was 2.62% (inactive). The growth inhibition in test [9] was 9.24% (inactive). Moreover, the viability increase in test [11] is -2.25% (inactive). Besides, the RAM network inhibition in test [14] is 4.4% (inactive).

`O=C(CSC1=NCCS1)NCc1ccco1`: the viability in [1] was 84%; in test [3], 84% (inactive); in [4], 80.6% (inactive); in [5], 90.1% (inactive); in test [6] (setting [16]), 88.8%; in test [6] (setting [17]), 90.1%. Further, the viability in test [12] was 100% (inactive). The Her2 level in test [2] is 108% (inactive). In test [6] (H69AR cells + 2 uM doxorubicin), the differential viability (reversal) was 1.28% (inactive). The inhibition in [7] is -0.54% (inactive); in test [8], 26.5% (inactive); in [13], 2.73% (inactive). For the same molecule, the growth inhibition in test [9] is 6.88% (inactive); in [10] it was 47.7% (active). The viability increase in test [11] is -3.56% (inactive). The RAM network inhibition in test [14] is 3.89% (inactive).

Consider `O=C(Cn1ncc2c1-c1ccccc1OC2)N1CCc2ccccc21`, for which the viability in test [1] was 83.5%; in [3], 83.5% (inactive); in test [4] it was 96.2% (inactive); in [5] it was 84.3% (inactive); in [6] (setting [16]) it was 85.2%; in test [6] (setting [17]), 84.3%. In addition, the viability in test [15] is 93.4% (inactive); in [12], 88.4% (inactive). The Her2 level in test [2] was 100% (inactive). Besides, the differential viability (reversal) in test [6] (H69AR cells + 2 uM doxorubicin) was -0.91% (inactive). For the same molecule, the inhibition is 0.51% (inactive) in [7], -5.33% (inactive) in test [8] and -0.23% (inactive) in test [13]. The growth inhibition in test [10] is -6.7% (inactive). In addition, the viability increase in [11] was -0.77% (inactive). For the same molecule, the RAM network inhibition in test [14] was 6.41% (inactive).

As for `COCCn1c(SCC(=O)N2CCc3ccccc32)nc2c(c1=O)SC(C)C2` (stereo unspecified), the viability in test [1] was 77%; in test [3], 77% (inactive); in test [4], 67.8% (inactive); in test [5] it was 78.8% (inactive); in [15], 94.1% (inactive); in [12] it was 94.3% (inactive). Further, the Her2 level in test [2] is 104% (inactive). Also, the inhibition is -3.87% (inactive) in test [7], -2% (inactive) in [8] and 0.465% (inactive) in [13]. The growth inhibition was 6.33% (inactive) in [9] and 13.2% (inactive) in test [10]. Moreover, the viability increase in [11] was -2.72% (inactive). In addition, the RAM network inhibition in test [14] was 6.03% (inactive).

With `CCOC(=O)c1cc2c(=O)n3ccccc3nc2n(CCCOC)c1=NC(C)=O`, the viability in test [1] was 90%; in test [3] it was 90% (inactive); in test [4] it was 109% (inactive); in [5], 94.2% (inactive); in test [6] (setting [16]) it was 67.7%; in test [6] (setting [17]), 94.2%. Further, the viability in test [12] is 100% (inactive). Besides, in test [2], the Her2 level was 94.5% (inactive). The differential viability (reversal) in test [6] (H69AR cells + 2 uM doxorubicin) was 26.5% (inactive). In addition, the results for the inhibition in [7], in test [8] and in test [13] were -5.48% (inactive), -0.48% (inactive) and 1.38% (inactive), respectively. Besides, the growth inhibition in test [9] was -6.91% (inactive); in [10], -0.22% (inactive). Further, in [11], the viability increase is -4.92% (inactive). Also, in [14], the RAM network inhibition was 6.83% (inactive).

Turning to `CSc1ccccc1NC(=O)C1CCCO1` (stereo unspecified), the viability was 97.5% in test [1]; 97.5% (inactive) in test [3]; 102% (inactive) in test [4]; 93.9% (inactive) in [5]; 94.2% in [6] (setting [16]); 93.9% in test [6] (setting [17]). Besides, in test [12], the viability is 98.6% (inactive). Moreover, the Her2 level in test [2] was 110% (inactive). For the same molecule, the differential viability (reversal) in test [6] (H69AR cells + 2 uM doxorubicin) was -0.325% (inactive). Further, the inhibition in test [7] was 1.73% (inactive); in [8] it was -6.03% (inactive); in [13] it was 0.11% (inactive). In addition, the growth inhibition in test [9] was -8.35% (inactive); in test [10], -0.95% (inactive). For the same molecule, the viability increase in test [11] is -2.61% (inactive). In addition, the RAM network inhibition in [14] is 2.42% (inactive).

Turning to `CC1CCc2nn(CC(=O)N3CCN(C(=O)c4ccco4)CC3)cc2C1` (stereo unspecified), the viability is 79.5% in test [1]; 79.5% (inactive) in [3]; 119% (inactive) in [4]; 91.6% (inactive) in test [5]; 79.8% in test [6] (setting [16]); 91.6% in test [6] (setting [17]). For the same molecule, the viability in test [15] was 104% (inactive); in [12], 97.9% (inactive). Besides, the Her2 level in test [2] is 95.5% (inactive). Further, in test [6] (H69AR cells + 2 uM doxorubicin), the differential viability (reversal) is 11.8% (inactive). Moreover, the inhibition in test [7] was 0% (inactive); in [8], 2.67% (inactive); in test [13], 3.15% (inactive). The growth inhibition is -0.485% (inactive) in test [9] and 5.38% (inactive) in [10]. The RAM network inhibition in [14] was 7.21% (inactive).

Take `CC(C)CC1NC2(C(=O)N(C)c3ccccc32)C2C(=O)N(C(C)C)C(=O)C12` (stereo unspecified): the viability in test [1] is 86.5%; in test [3], 86.5% (inactive); in test [4], 83.3% (inactive); in test [5], 99.1% (inactive); in test [15], 103% (inactive); in test [12] it was 103% (inactive). In addition, in test [2], the Her2 level is 110% (inactive). In addition, the inhibition in [7] is -1.73% (inactive); in test [8], -0.33% (inactive); in test [13], 1.11% (inactive). The growth inhibition in test [9] is 4.83% (inactive); in [10], 6.6% (inactive). Also, the viability increase in [11] is -1.13% (inactive). For the same molecule, in test [14], the RAM network inhibition is 2.88% (inactive).

Consider `Cc1ccc(C(=O)CSc2n[nH]c(-c3ccco3)n2)cc1C`, for which the viability is 106% in [1]; 106% (inactive) in [3]; 99.2% (inactive) in test [4]; 101% (inactive) in test [5]; 105% in test [6] (setting [16]); 101% in [6] (setting [17]). In addition, the viability in test [15] is 101% (inactive); in test [12] it was 107% (inactive). In addition, in test [2], the Her2 level was 104% (inactive). In [6] (H69AR cells + 2 uM doxorubicin), the differential viability (reversal) is -3.95% (inactive). Also, the inhibition is -4.68% (inactive) in [7], -4.67% (inactive) in [8] and 0.765% (inactive) in test [13]. The results for the growth inhibition in [9] and in test [10] were -13.8% (inactive) and 3.79% (inactive), respectively. In addition, the RAM network inhibition in [14] was 0.94% (inactive).

One may read the viability as a read-out of living cells in per cent, often relative to untreated cells. As a reminder, the inhibition is the drop in the measured response relative to a control, in per cent.
